# Only some compounds are listed: those with a hit (about 2.2% of all), similar ones and a draw of the others.
# HMGR II inh – blocks class II HMG-CoA reductase of Enterococcus faecalis | purified E. faecalis HMGR, NADPH absorbance 340 nm kinetic | inhibition, % at 10 µM | 190,000 tested, 0.41% active;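 active = inhibition above a set limit, the median over all tested compounds plus 3 SD, cut at about 9.5% in these data; inconclusive = no clear call, values can overlap the other calls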;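 note: enzyme runs in reverse so mevalonate oxidation gives rising NADPH absorbance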
# Ins promoter up – MIN6 insulin promoter up-regulation; z-score at 5 µM; MIN6 insulin promoter-GFP reporter, high-content imaging; active compounds read high; 190,000 tested, 0.3% active; AID 1625;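 active = z-score above 3 at 5 µM with at least 500 cells counted in the well; inconclusive = wells under 500 cells, flagged as cytotoxic or low count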
# p47phox inh – p47phox (human) inhibition | p47phox/p22phox peptide binding, fluorescence polarization, 2 h | inhibition, % at 24.7 µM | 220,000 tested, 0.53% active | AID 1274;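 active = inhibition above about 30%, limit read from the data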
# Target sequence (P14598 whole entry, looked up): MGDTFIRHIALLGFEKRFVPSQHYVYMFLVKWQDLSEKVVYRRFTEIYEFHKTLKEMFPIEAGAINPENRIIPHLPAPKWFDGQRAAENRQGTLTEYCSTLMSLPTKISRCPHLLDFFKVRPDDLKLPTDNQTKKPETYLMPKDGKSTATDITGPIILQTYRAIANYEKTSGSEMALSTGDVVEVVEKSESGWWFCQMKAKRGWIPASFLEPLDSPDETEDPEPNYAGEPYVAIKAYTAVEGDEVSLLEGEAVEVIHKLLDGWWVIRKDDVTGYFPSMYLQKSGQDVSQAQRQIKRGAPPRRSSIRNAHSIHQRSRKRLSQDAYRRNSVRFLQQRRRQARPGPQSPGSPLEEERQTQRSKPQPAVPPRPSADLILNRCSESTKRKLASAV
# Arbovirus anti – antivirals against arbovirus infection | arbovirus infection cell-based antiviral screen | inhibition, % at 10 µM | 200,000 tested, 0.37% active | AID 1251; in the data active = inhibition above about 30%
# Autophagy HCS – modulators of autophagy. calls only at 10 µM (by protocol). 190,000 tested, 0.98% active. MEF GFP-LC3 puncta imaging; test concentration mostly 10 µM. AID 463193;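 active = percentage of spot-positive cells more than 3 SD above its plate mean, without a fluorescence outlier flag or 80% toxicity; inconclusive = no clear call, values can overlap the other calls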
# DTT redox prof – compounds producing H2O2 with reducing agent – biochemical, NIH compound library profiling, artefact control for MLSCN library redox annotation, primary screen. DTT-dependent redox cycling H2O2, phenol red/HRP absorbance; 100% = 100 µM peroxide control, 0% = buffer. activation, % at 10 µM. 200,000 tested, 0.03% active. AID 878;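 active = activation of at least 50% relative to the plate's high and low controls in the primary single-dose screen; inactive = activation below 50%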;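 note: compound incubated with DTT at 0.8 mM final as the reducing agent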
# A number is an active result; 0 = inactive; ? = inconclusive; - = no result shown; + = active, no number; ! = repeats disagree.
SMILES,HMGR II inh,Ins promoter up,p47phox inh,Arbovirus anti,Autophagy HCS,DTT redox prof
COc1ccc(-c2nc(/C=C3\C(C)=Nc4ccccc43)c(O)o2)cc1,0,0,0,0,+,0
COc1ccc(CN(C(=O)c2cc3ccccc3oc2=O)C2CCCCC2)cc1OC,0,0,0,103,0,0
CC(C)Cn1c2c(c(O)c(C(=O)Nc3nccs3)c1=O)CCCC2,0,0,0,37,0,0
COc1ccc(OC)c2c1C(=O)c1ccccc1C2=O,0,0,36,0,0,0
CCNc1nc(Oc2ccccc2)nc(OC(C)C(=O)OCC)n1 (centres undefined),0,-,0,0,0,0
O=C1NCCCC1C(=O)Nc1ccccc1C(F)(F)F (centres undefined),+,0,0,0,0,0
C=CCNC(=S)N1CCN(CCN=CC2=C(O)CC(c3ccco3)CC2=O)CC1 (centres undefined),0,0,35,0,0,0
Cc1ccccc1OCCNc1cc(N2CC(C)NC(C)C2)ccc1[N+](=O)[O-] (centres undefined),0,0,0,0,+,0
Cc1ccc(SCC(=O)NN2C(=O)c3ccccc3C2=O)cc1,0,0,0,0,0,0
CCC(=O)C1=C(N2CCCC2)CC(C)(C)CC1=O,0,-,0,0,0,0
COc1ccc(OC)c(Nc2nc(=O)c3cccnc3s2)c1,0,0,60,0,0,0
Cc1c(N(C)C(=O)c2ccco2)c(=O)n(-c2ccccc2)n1C,0,0,0,0,0,0
O=c1oc2ccc3ccccc3c2cc1-c1nnc(-c2ccccc2)o1,0,-,0,0,0,0
CC(/C=N/NC(=O)c1cc(-c2cccs2)[nH]n1)=C\c1ccccc1,0,0,0,0,0,0
S=c1[nH]nc(-c2ccncc2)n1Cc1ccccc1,0,0,0,0,0,0
O=C(Nc1ccon1)c1cccc(S(=O)(=O)N2CCCCC2)c1,0,3.5,0,0,0,0
O=C(CCc1nc2ccccc2c(=O)[nH]1)NCc1ccccn1,0,0,0,0,0,0
COc1ccccc1NC(=S)NCCSc1ccc(C)cc1,0,0,0,34,0,0
Cc1nc2cc(N3CCCCC3)c(NC(=O)c3ccncc3)cc2c(=O)n1Cc1ccc(Cl)cc1,0,-,0,0,+,0
CC1CCN(c2c(NCc3ccc(C(=O)N4CCc5ccccc54)cc3)c(=O)c2=O)CC1,0,0,0,0,+,0
COc1ccc(Cc2noc(-c3ccccc3)n2)cc1OC,15,0,0,0,0,0
Cc1cc(C)cc(C(=O)OCC(=O)NCc2cccs2)c1,0,0,0,0,0,0
COc1ccc2cc(OC)c(C(=O)N3CCOCC3)cc2c1,0,0,37,0,0,0
CC(C)C(=O)NS(=O)(=O)c1ccc(NS(C)(=O)=O)cc1,-,-,0,-,-,-
CC1CN(Cc2cnc(Cl)s2)CC(C)O1 (centres undefined),23,0,0,0,0,0
SMILES,HMGR II inh,Ins promoter up,p47phox inh,Arbovirus anti,Autophagy HCS,DTT redox prof
O=[N+]([O-])c1ccc(N2CCCCC2)cc1NCCOc1ccccc1,0,0,0,0,0,0
CCN(CC)CCn1c(=N)n(CC(O)COc2cccc(C)c2)c2ccccc21 (centres undefined),0,0,0,0,0,0
CCCCCCCCCCCNC(=O)c1ccoc1C,0,-,0,0,0,0
NC(=O)CSc1nnc(-c2ccc([N+](=O)[O-])cc2)o1,14,0,0,0,0,0
COc1ccccc1Oc1ccc(S(=O)(=O)N2CCCC2)cc1,0,0,0,0,0,0
Cc1cccc(C)c1N1CCN(C(=O)N2CCCCC2)CC1,14,0,0,0,0,0
O=C(NN1C(=O)C2C3c4ccccc4C(c4ccccc43)C2C1=O)C1CC1 (centres undefined),0,0,0,0,0,0
O=C(O)c1cccc(NC(=S)NC(=O)c2ccc(-c3ccccc3)cc2)c1,0,-,0,0,0,0
CC(C)n1c(NCCc2ccccc2)nc2c1c(=O)n(C)c(=O)n2C,0,0,0,30,0,0
O=C(NCCc1c[nH]c2ccccc12)C(=O)NCC1OCCCN1S(=O)(=O)c1cc(F)ccc1F (centres undefined),0,0,0,0,0,0
O=C(COC(=O)c1cc(Br)ccc1Cl)NC1CCCC1,0,0,0,0,0,0
COc1ccc(OCC(=O)Nc2ccc3nc(C)sc3c2)cc1,0,0,0,0,0,0
Cc1ccccc1-n1c(SCC(=O)NC(N)=O)nc2sc(-c3ccccc3)cc2c1=O,0,0,0,0,0,0
CCCc1cc(C(=O)Nc2cc(Br)ccc2O)no1,0,0,0,35,0,0
O=C(O)c1ccc(Nc2nc(-c3ccccc3)c3ccccc3n2)cc1,0,0,0,0,+,0
O=C(N/N=C\c1ccc(-c2ccc([N+](=O)[O-])cc2)o1)c1ccc2c(c1)OCO2,0,0,0,0,+,0
CCNCC(=O)Nc1ccc(N2CCOCC2)cc1,0,0,0,0,+,0
Cc1cc2oc(=O)cc(Cn3ncc(Cl)c(Cl)c3=O)c2cc1Cl,0,?,0,0,+,0
COc1ccc(Cc2nnc(Nc3ccccc3OC)[nH]c2=O)cc1,0,0,0,0,0,0
COc1ccc(-c2noc(-c3ccccc3-c3ccccc3)n2)cc1OC,0,0,0,31,0,0
O=C(CSc1ncn[nH]1)NC1CC2CCC1C2 (centres undefined),0,0,0,0,+,0
CC(=O)Nc1ccc(NC(=O)C(OC(=O)c2ccccc2)C(OC(=O)c2ccccc2)C(=O)O)cc1 (centres undefined),0,0,0,0,0,0
Cc1cc2ccccn2c1C(=O)c1ccc([N+](=O)[O-])o1,0,0,0,0,+,0
Cc1cnc(C(=O)Nc2cc(F)ccc2C)cn1,0,0,0,0,0,0
CC(C)(C)c1nn2cnnc2n(/N=C/c2ccc(O)cc2)c1=O,0,0,0,0,0,0
SMILES,HMGR II inh,Ins promoter up,p47phox inh,Arbovirus anti,Autophagy HCS,DTT redox prof
COc1ccc(OC)c2c1C(=O)C(Cl)=C(Cl)C2=O,-,0,90,-,-,-
CCSc1nnc2n(N)c(=O)c3ccccc3n12,0,0,0,0,0,0
O=C(CSc1nnc(SCc2ccccc2)s1)N/N=C/c1c[nH]c2ccccc12,0,-,42,0,0,0
Cc1ccc(N2CCN(CCCCN3C(=O)C4CCCN4C3=O)CC2)cc1 (centres undefined),0,0,0,0,0,0
Cc1ccc(NC(=O)CN2C(=O)C3C4C=CC(C4)C3C2=O)cc1 (centres undefined),0,0,0,0,+,0
CCOC(=O)C1CCCN(C(=O)c2cn(C)c3ccc(S(=O)(=O)N4CCCC4)cc3c2=O)C1 (centres undefined),0,0,0,0,0,0
COc1ccc2oc3cc(C)[n+]([O-])c(-c4ccc(Cl)cc4)c3c2c1,0,0,0,45,0,0
COc1ccc(OC)c(Cc2nnc(CCC(=O)NC3CCCCC3)o2)c1,0,0,0,0,0,0
O=C(c1ccc(Cl)cc1)c1ccc(CN2C(=O)c3ccccc3C2=O)o1,0,0,0,0,0,0
CN1CCN(S(=O)(=O)c2ccc(NC(=S)NC(=O)c3ccc(Cl)cc3)cc2)CC1,0,0,0,49,0,0
